In PubChem BioAssay AID1259343 (VanderVen Lab, College of Veterinary Medicine, Cornell …, 2017) one finds inhibition data, which are given here for 100 molecules.

Structures are written as SMILES. Hit rate of the full screen: of about 6,200 compounds, about 2,900 (47%) were called active. So high a share suggests a set chosen from earlier hits. The list shows a part of the results. Unmarked numbers belong to inactive results. Cut-off read from the data, not from the text of the source: active = inhibition above about 50%; inactive = the rest.

As usually defined, the inhibition is the drop in the measured response relative to a control, in per cent.

The experiment can be described thus: Mycobacterium tuberculosis growth inhibition, primary screen (AID 1259343). Conditions: inhibition: at 10 µM, active compounds read high; outcome: 10 uM.
As for `Cc1cccc(Cn2nc(-c3ccc(Br)cc3)ccc2=O)c1`, the inhibition was 24.7%. Turning to `COC(=O)c1cc2cc(Br)ccc2oc1=O`, the inhibition was -45.4%. In the case of `CC1CCc2c(sc3nc[nH]c(=S)c23)C1` (stereo not given), the inhibition is 2.8%. With `Oc1cccc2c(NC(=S)NC3CC4CCC3C4)cccc12` (stereo not given), the inhibition is 23.4%. To `CCOC(=O)c1c(NC(=O)CCl)sc(C(=O)OC)c1CC(=O)OC` belongs -17.1%; to `C=CCNc1nc(NCCCN2CCCC2=O)c2sc(-c3ccccc3)cc2n1`, 24.9%. Regarding `Cc1cc(F)ccc1S(=O)(=O)Nc1cc(-c2ccccc2)on1`, the inhibition was 69.6% (active).

As for `C=C(C)CNC(=S)NN=C(C)c1ccc(Cl)s1`, the inhibition is 102% (active). With `O=C(CCNc1ccc(-c2ccccc2)cc1)N1CCn2cncc2C1`, the inhibition was 92.2% (active). As to `O=C(Nc1ccc(C(=O)O)c(O)c1)c1cc(Cl)cc(Cl)c1`, the inhibition was 25.6%. To `NCC(=O)Nc1ccc(-n2nc(C(F)(F)F)cc2-c2ccc3c(ccc4ccccc43)c2)cc1` belongs 73.5% (active); to `C(=Cc1nc2c(ccc3ccccc32)s1)c1ccc2c(c1)OCCO2`, 36.3%; to `Cc1cc(-c2n[nH]c(=S)o2)c(C)n1-c1ccccc1`, 70.3% (active). Regarding `CCOC(=O)CC(=O)CSc1nc(-c2cccc(C)c2)ns1`, the inhibition was 82.2% (active). Turning to `FC(F)(F)c1nnc(N2CCN(c3ccc(Cl)cc3)CC2)s1`, the inhibition was 18.9%.

Turning to `COc1ccc2cc(-c3[nH]ncc3CNC(C)Cc3cccs3)ccc2c1` (stereo not given), the inhibition was 50.1% (active). To `CC(C)Cc1noc(-c2ccc(-c3ccc(O)cc3)nc2)n1` belongs 23.2%. `CCOC(=O)N1CCN(S(=O)(=O)CCCOc2ccc3c(c2)OCO3)CC1`: the inhibition was 32.5%. The result for `CC1(C)CC2CC(C)(CN2C(=S)NC(=O)c2cccs2)C1` (stereo not given) reads 96.2% (active); that for `O=[N+]([O-])c1cccc2nsnc12`, -16%. Turning to `O=C(Nc1cccc(-c2cccc(Cl)c2)c1)C1CCN(C(=O)c2cccnc2)CC1`, the inhibition entry was “inactive”. The result for `N#Cc1ccc(S(=O)(=O)N2CCC(Cc3ccc(C(F)(F)F)cc3)CC2)cc1` reads 71.7% (active); that for `O=[N+]([O-])c1ccc(Sc2nnnn2-c2ccccc2)c([N+](=O)[O-])c1`, 89.6% (active); that for `Cn1c(=O)c([N+](=O)[O-])c(N2CCN(CCOc3ccc(Cl)cc3)CC2)c2ccccc21`, 38.3%.

For the molecule `Cc1cc(=O)[nH]c(-n2nc(C3CC3)cc2NC(=O)c2ccc(F)cc2)n1`, the inhibition was 99.8% (active). Consider `CCc1ccc(Nc2nnc(SCC(N)=O)s2)cc1`, for which the inhibition is 36.7%.

As to `COc1cc(OC)c2c(OC)c(-c3ccc4c(c3)OCO4)c(=O)oc2c1`, the inhibition is 70.6% (active). As to `NC(=O)c1c(NC(=O)C2CCCCC2)sc2c1CCCC2`, the inhibition is -14.9%. Turning to `Cc1nc2cc(NC(=O)CN(C)S(=O)(=O)c3ccc(F)cc3)ccc2o1`, the inhibition was 23.8%. To `c1ccc(C(Cn2cncn2)NCc2cccs2)cc1` (stereo not given) belongs -11.6%; to `O=C(NN=Cc1ccc(O)cc1)c1cc(-c2ccc(Cl)cc2Cl)n[nH]1`, 85.8% (active); to `CN(Cc1cccc(C(=O)Nc2cn(C)nn2)c1)CC1Cc2ccccc2O1` (stereo not given), 86.5% (active). The result for `c1ccc(COC2CCCN(Cc3nc(CC4CC4)no3)C2)cc1` (stereo not given) reads 58.5% (active); that for `CC1CCC(C(C)C)C(OC(=O)COC(=O)c2ccc([N+](=O)[O-])o2)C1` (stereo not given), 10.8%; that for `CSc1c(C#N)c(SCC(=O)c2cc3ccccc3oc2=O)[nH]c(=O)c1C#N`, 83% (active). As for `CCCCc1ccc(Nc2nnc(SCC(=O)NC3CCCC3)s2)cc1`, the inhibition is 86% (active). As to `CCCn1c(C2CCCCC2)nc2c(c(=O)c3ccccc3n2C)c1=O`, the inhibition was 12.9%. In the case of `Cc1cc(CNC(=O)CS(=O)(=O)Cc2cccc(Cl)c2)ccc1F`, the inhibition was 15.5%. As to `CCN1C(=Cc2cc(C)[n+](C3CCCCC3)c(C)c2)Sc2ccccc21`, the inhibition was -19.4%. With `CCc1c(C)nc(-n2nc(C)cc2NC(=O)Cc2ccc([N+](=O)[O-])cc2)[nH]c1=O`, the inhibition is 78.5% (active).

As to `COc1ccnc(CS(=O)c2nc3ccc(OC(F)F)cc3[nH]2)c1OC` (stereo not given), the inhibition was 100% (active). With `Fc1cccc(-c2nnn(CCc3ccccn3)n2)c1`, the inhibition is 65.1% (active). For `CCCCc1ccc(-c2csc(NC(=O)OC)c2C(N)=O)cc1`, the inhibition is 2.76%.

`c1ccc(Nc2ccc(OCc3nn[nH]n3)cc2)cc1`: the inhibition is 10.5%.

In the case of `O=S(=O)(Nc1cc(F)ccc1F)c1cc(Cl)cc(Cl)c1`, the inhibition was 64.2% (active). Take `Cc1n[nH]c(C)c1N=Nc1ccc(Br)cc1`: the inhibition is 104% (active).

As for `N=C1SCC(=O)N1c1ncc(Cc2ccccc2)s1`, the inhibition was 102% (active). As to `N#Cc1ccc(Nc2ccc(Cl)cc2)cc1`, the inhibition was 3.65%.

`N#Cc1ccc(NC(=O)Cc2ccc(Cl)c(Cl)c2)cc1`: the inhibition is 17.6%. In the case of `COc1ccc(C2C=C(c3ccc(Cl)cc3)Nc3nnnn32)cc1` (stereo not given), the inhibition is 7.81%. For `FC(F)(F)c1nnc2sc(Cc3cccc4ccccc34)nn12`, the inhibition is 71.8% (active).

With `COC(=O)c1ccc(CSc2ncnc3c2nnn3Cc2ccccc2)o1`, the inhibition was 26.9%.

Consider `Cc1ccc(-c2ncc(C(=O)NC(C)C)s2)c(C)c1`, for which the inhibition is 61.8% (active). On to `CCOC(=O)N1CCN(C(=O)CCc2ccc(-c3ccc(OC)cc3)n2-c2ccc(SC)cc2)CC1`, for which the inhibition is 13.6%. The result for `COc1cccc(Nc2nc(C(N)Cc3ccc(C(F)(F)F)cc3)cs2)n1` (stereo not given) reads 75.8% (active); that for `O=C1c2ccccc2C(=O)c2oc(-c3cc([N+](=O)[O-])cc([N+](=O)[O-])c3)nc21`, 61.8% (active). As for `Cc1cc(-c2nc3cccnc3s2)ccc1NS(=O)(=O)c1ccc(F)cc1F`, the inhibition was 74.7% (active). Turning to `CN(Cc1ccc(Br)cc1)CC(O)COc1cccc(Br)c1` (stereo not given), the inhibition is 46.8%.

In the case of `CCOc1ccc(NC(=O)CSc2nc(=O)n3ccccc3n2)cc1`, the inhibition was 2.8%. Turning to `COc1ccc(-n2ccnc2CN2CCc3c([nH]c4ccccc34)C2c2ccccn2)cc1` (stereo not given), the inhibition result is “inactive”.

Regarding `Cc1cccc(C)c1-c1ccc(-c2nn[nH]n2)cc1`, the inhibition is 70.6% (active). For `COc1cccc(-c2ccc(NC(=O)C3CCCN(C(=O)c4cnsn4)C3)cc2)c1` (stereo not given), the inhibition result is “inactive”. To `CC(C)(C)c1ccc(S(=O)(=O)/C=C/C#N)cc1` belongs 102% (active).

Regarding `Oc1ccc(Cl)cc1Sc1cc(Cl)ccc1O`, the inhibition is 101% (active). To `Cc1nc(-n2nc(-c3cccs3)cc2NC(=O)c2ccc(F)cc2)[nH]c(=O)c1C` belongs 99.3% (active); to `COCCNc1c2c(nc3c(-c4ccccc4)c(C)nn13)CCCC2`, 25.2%. To `CS(=O)(=O)Nc1c(Cl)c(Cl)c(Cl)c(Cl)c1Cl` belongs 84% (active); to `CC1=NN(c2ccc(C(=O)N(C)Cc3ccccc3O)cc2)CC1`, 23.1%; to `Cc1cccc(OCCCn2c(=O)oc3ccc(C)cc32)c1`, 79.4% (active).

Take `CC(=O)c1nnc2c(-c3ccccc3)c(C)nn2c1C`: the inhibition was 89.5% (active). `CC(C)(C)c1cc(/C=C(\C#N)C(N)=S)cc(C(C)(C)C)c1O`: the inhibition is 102% (active). To `O=C(NC1CC1)c1ccc(Oc2ccc(Br)cc2)nc1` belongs 16.1%. As for `Cc1ccc(Sc2cncc3sc(C(N)=O)cc23)cc1`, the inhibition is 68% (active).

For `COc1ccc([C@@H](C)C(=O)c2ccc(O)cc2O)cc1`, the inhibition was 64.6% (active). Take `CCCCNC(=O)c1cc2sc3ccccc3c2s1`: the inhibition is 101% (active). For `O=C1NC(=S)SC1=Cc1ccccc1OCc1ccccc1`, the inhibition was 102% (active). `Cc1n[nH]c(C)c1CCCCCOc1cccc(Cl)c1`: the inhibition was 99.2% (active). Regarding `O=c1c(Cl)c(Cl)cnn1-c1ccc(NC2CC2)c(Cl)c1`, the inhibition was 91.2% (active).

On to `COc1cccc(Nc2ccc3c(-c4ccccc4)noc3n2)c1OC`, for which the inhibition was 70.1% (active). On to `Clc1ccc(CN2CCN(Cc3cnc(CC4CCCC4)[nH]3)CC2)cc1`, for which the inhibition is 84.3% (active). Turning to `CCOC(=O)C1(CCc2ccccc2)CCCN(Cc2cccn2-c2ncccn2)C1` (stereo not given), the inhibition was 13%. With `CCOc1ccccc1OCCOc1ccccc1F`, the inhibition is 88.9% (active).

Take `O=S(=O)(Nc1cc(F)ccc1F)c1cccc(Br)c1`: the inhibition is 103% (active). The result for `Cc1ccccc1OCC(=O)Nc1ccc2c(c1)CCC(=O)N2CCC(C)C` reads 9.17%.

Regarding `OCC1(Cc2ccccc2)CCN(Cc2cc3ccccc3s2)CC1`, the inhibition is 30.1%. To `CCNC(=O)c1ccccc1OCc1cccc(Br)c1` belongs 19.8%. `c1nc(NC2CCCCCC2)c2c3c(sc2n1)CCC3`: the inhibition is 68% (active).

As to `CCc1ccc(-c2cc(C(=O)N=Nc3c(O)[nH]c4ccccc34)[nH]n2)cc1`, the inhibition was 18.3%. Turning to `Cc1cnn(CCc2nc(-c3cc(Br)cs3)no2)c1`, the inhibition was 36.5%.

Take `CN(C(=O)CSc1nc2sc3c(c2c(=O)n1C)CCCC3)C1CCCCC1`: the inhibition is 18.9%. Regarding `NC(=O)c1ccsc1NC(=O)c1ccc([N+](=O)[O-])s1`, the inhibition is -3.4%.

In the case of `CCCc1cc(=O)[nH]c(-n2nc(C)cc2NC(=O)c2ccco2)n1`, the inhibition is 100% (active). Take `Cc1ccc(NC(=O)NC(=O)CN(Cc2ccco2)C2CC2)cc1C`: the inhibition was -3.72%. Take `O=S(c1ccccc1)c1ccc2nnnn2n1` (stereo not given): the inhibition is -44%. To `Cc1cc(/C=C(/Cl)c2nc(-c3cccs3)no2)cc(C)c1O` belongs 32.2%. Turning to `CCc1nc2sc3c(NCCN(C)C)ncnc3c2c2c1CCCC2`, the inhibition is 47.1%.

For the molecule `Cc1cc(N)n(CC(=O)NCCn2c(C)cc3ccccc32)n1`, the inhibition is -1.16%.

As to `CS(=O)(=O)NC(=O)c1ccc(Oc2ccc(F)cc2F)cc1`, the inhibition was 72.8% (active). For `Cc1ccc(-c2noc(COc3ccc(C(C)C)cc3)n2)cc1`, the inhibition is 95.7% (active). `c1ccc(-c2nc(SCC3CCOCO3)oc2-c2ccccc2)cc1` (stereo not given): the inhibition was -19.9%.
